Source: the supplement of paper PMC10849652
Targets with a hit are over-represented here; the source holds about 8,800 in all. About 0.5% of all pairs of compound and target were hits.

The targets below were run with Cn1cc(CNCC2CCN(c3ncc(C(=O)NO)cn3)CC2)c2ccccc21 [quisinostat] (assay: log2 fold change, soluble protein after heating vs DMSO (PISA); higher = thermal stabilisation; K562 lysate, 10 uM; active = over 0.2 and 3.5 SD of the protein, either way, in both replicates (recomputed)).
Summary of the method: (§1)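 Quantification was by TMTpro 16plex LC-MS/MS with equalised channel sums, applied to the supernatant after 21,000xg for 90 min. Samples were crude K562 extract at 1 mg/mL protein in PBS pH 7.4 with 1 mM MgCl2, treated with 10 μM compound for 30 min, heated for 3 min across 48°C-58°C, pooled and brought to 0.5% NP-40 at 4°C. Values are log-two fold changes in thermal stability relative to solvent controls, from duplicates.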

Chain of UniProt O43182 (O43182 whole entry, looked up): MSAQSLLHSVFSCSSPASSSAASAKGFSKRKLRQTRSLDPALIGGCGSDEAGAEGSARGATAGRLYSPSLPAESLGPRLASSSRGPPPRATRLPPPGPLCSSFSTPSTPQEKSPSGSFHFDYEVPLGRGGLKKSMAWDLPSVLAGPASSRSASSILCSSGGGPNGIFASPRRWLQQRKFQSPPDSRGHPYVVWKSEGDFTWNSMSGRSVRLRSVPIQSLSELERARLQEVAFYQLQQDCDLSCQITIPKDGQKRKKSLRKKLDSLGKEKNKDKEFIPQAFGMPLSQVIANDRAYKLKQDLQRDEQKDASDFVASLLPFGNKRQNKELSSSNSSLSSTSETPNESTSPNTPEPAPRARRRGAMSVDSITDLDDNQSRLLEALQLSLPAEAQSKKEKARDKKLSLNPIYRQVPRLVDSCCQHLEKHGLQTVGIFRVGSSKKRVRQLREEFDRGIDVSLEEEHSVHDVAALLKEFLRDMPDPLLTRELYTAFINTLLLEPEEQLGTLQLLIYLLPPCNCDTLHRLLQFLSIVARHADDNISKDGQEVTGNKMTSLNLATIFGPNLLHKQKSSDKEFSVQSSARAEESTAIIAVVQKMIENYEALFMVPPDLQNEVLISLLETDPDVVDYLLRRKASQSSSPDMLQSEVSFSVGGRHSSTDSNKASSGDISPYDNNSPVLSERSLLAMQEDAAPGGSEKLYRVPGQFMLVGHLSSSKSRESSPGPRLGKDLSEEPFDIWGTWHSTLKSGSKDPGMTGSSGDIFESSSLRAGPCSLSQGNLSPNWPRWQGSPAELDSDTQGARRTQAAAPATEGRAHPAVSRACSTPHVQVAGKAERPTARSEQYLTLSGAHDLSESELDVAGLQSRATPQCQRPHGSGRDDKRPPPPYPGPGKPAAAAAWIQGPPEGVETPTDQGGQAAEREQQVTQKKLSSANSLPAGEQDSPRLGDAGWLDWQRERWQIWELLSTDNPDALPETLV
Chain of UniProt Q9Y303 (Q9Y303 whole entry, looked up): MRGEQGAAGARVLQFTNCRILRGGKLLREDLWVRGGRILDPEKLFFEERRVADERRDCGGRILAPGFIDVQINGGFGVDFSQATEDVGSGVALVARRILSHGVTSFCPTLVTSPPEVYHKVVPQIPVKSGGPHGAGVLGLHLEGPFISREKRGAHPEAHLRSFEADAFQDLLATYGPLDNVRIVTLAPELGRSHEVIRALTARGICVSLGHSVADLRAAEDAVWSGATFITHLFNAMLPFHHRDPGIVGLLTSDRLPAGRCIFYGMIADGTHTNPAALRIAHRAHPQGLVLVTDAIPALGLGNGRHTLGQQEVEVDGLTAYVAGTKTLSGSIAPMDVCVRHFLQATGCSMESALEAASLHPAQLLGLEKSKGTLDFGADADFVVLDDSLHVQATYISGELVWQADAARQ
Chain of UniProt P08758 (P08758 whole entry, looked up): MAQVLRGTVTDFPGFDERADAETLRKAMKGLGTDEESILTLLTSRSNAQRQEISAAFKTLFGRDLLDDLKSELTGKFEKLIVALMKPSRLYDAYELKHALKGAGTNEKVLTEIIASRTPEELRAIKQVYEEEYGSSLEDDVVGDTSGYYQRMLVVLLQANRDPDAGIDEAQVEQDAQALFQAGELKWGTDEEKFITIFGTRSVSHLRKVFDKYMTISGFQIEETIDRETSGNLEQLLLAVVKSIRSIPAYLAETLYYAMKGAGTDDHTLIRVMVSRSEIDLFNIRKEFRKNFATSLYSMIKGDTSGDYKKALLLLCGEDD
Chain of UniProt P33121 (P33121 whole entry, looked up): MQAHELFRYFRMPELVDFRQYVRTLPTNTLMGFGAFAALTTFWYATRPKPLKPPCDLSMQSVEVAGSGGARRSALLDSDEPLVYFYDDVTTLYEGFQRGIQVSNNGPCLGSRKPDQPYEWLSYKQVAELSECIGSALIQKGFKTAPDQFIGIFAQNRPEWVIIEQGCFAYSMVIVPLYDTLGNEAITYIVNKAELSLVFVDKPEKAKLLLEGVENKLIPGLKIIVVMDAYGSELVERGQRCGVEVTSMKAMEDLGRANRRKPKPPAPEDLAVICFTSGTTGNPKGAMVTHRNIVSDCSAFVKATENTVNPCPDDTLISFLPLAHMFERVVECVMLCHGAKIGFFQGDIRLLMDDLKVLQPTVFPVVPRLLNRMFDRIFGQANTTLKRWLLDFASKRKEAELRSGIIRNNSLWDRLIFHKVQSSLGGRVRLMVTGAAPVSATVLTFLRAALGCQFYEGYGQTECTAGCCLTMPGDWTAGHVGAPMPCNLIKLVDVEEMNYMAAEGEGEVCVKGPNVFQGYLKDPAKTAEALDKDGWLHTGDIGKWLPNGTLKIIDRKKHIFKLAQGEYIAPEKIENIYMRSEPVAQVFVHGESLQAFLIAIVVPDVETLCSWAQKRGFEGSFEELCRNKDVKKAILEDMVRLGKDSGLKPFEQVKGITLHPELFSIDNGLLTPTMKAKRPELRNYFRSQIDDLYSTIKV
Chain of UniProt Q02252 (Q02252 whole entry, looked up): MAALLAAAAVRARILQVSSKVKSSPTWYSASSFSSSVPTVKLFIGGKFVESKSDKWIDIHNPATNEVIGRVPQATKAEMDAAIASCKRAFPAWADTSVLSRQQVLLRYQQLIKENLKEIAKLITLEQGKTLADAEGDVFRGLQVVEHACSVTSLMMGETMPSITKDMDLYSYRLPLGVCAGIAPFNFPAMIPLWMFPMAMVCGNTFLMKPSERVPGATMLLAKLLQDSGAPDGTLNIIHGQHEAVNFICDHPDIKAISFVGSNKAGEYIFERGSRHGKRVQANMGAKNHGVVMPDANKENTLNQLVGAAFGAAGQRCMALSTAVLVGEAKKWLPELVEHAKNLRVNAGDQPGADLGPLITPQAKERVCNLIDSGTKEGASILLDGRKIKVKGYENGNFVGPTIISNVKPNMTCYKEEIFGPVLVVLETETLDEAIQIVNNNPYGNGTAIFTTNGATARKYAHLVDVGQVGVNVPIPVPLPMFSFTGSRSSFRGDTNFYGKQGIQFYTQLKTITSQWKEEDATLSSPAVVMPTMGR
Chain of UniProt P04083 (P04083 whole entry, looked up): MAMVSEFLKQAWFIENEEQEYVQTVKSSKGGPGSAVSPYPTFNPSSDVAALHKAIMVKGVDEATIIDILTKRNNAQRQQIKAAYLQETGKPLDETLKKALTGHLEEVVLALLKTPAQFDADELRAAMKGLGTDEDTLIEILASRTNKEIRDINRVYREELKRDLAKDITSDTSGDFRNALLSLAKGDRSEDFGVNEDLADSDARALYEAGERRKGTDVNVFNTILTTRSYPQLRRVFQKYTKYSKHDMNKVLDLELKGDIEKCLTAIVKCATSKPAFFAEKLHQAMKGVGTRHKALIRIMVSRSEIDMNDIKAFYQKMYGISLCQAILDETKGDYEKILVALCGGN
Chain of UniProt Q7L211 (Q7L211 whole entry, looked up): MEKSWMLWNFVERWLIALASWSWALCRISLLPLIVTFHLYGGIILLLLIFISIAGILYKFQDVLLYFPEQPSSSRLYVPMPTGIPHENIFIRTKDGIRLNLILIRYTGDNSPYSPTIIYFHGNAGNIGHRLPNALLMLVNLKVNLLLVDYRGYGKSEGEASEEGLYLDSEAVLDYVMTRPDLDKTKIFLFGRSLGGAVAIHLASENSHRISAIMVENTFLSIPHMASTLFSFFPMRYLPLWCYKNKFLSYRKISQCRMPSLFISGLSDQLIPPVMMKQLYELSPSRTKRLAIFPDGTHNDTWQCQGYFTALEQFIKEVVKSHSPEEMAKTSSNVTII
Chain of UniProt P51825 (P51825 whole entry, looked up): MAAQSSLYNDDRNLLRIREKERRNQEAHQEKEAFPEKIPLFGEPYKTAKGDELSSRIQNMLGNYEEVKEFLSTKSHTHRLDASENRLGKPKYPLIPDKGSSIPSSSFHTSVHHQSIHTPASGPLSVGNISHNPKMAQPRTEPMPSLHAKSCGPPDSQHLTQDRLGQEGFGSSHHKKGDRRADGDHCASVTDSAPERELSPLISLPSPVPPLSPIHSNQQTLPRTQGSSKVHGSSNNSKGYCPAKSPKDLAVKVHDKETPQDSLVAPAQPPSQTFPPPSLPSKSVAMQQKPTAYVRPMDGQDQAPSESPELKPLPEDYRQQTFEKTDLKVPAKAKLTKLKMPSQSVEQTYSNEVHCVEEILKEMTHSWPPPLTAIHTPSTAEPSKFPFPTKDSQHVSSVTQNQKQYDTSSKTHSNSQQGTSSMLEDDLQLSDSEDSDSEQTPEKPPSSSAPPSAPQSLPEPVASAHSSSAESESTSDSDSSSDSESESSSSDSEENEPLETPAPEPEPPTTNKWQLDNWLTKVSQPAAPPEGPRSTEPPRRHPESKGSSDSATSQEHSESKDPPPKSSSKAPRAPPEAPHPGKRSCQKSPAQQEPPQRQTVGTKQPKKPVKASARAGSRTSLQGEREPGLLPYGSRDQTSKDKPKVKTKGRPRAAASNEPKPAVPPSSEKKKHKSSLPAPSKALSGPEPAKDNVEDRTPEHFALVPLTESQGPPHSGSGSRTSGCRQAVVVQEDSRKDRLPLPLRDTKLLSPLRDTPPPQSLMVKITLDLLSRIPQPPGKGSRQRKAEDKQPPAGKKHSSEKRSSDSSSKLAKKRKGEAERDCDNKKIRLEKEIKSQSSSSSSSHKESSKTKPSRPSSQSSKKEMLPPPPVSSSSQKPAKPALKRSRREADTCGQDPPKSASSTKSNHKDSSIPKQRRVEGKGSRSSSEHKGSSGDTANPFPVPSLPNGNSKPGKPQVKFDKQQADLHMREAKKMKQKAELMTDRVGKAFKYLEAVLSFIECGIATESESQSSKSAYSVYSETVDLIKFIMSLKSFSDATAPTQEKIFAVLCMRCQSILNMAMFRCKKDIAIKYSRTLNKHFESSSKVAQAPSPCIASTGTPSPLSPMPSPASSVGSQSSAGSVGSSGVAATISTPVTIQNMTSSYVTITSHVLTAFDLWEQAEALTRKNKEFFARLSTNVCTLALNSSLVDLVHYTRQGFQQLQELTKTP
Chain of UniProt P07311 (P07311 whole entry, looked up): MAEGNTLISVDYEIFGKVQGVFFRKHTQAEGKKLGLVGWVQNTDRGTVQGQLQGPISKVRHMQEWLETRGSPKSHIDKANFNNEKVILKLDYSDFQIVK

Question: For ARHGAP25 isoform 4 (UniProt P42331), which log2 fold change is on record?
Answer: -0.115 (inactive)

Question: With ARAF (UniProt P10398) as the target, how does the log2 fold change read?
Answer: -0.069 (inactive)

Question: With ANP32A (UniProt P39687) as the target, how does the log2 fold change read?
Answer: -0.006 (inactive)

Question: With ALDH5A1 isoform 2 (UniProt P51649) as the target, how does the log2 fold change read?
Answer: 0.028 (inactive)

Question: With ANP32E (UniProt Q9BTT0) as the target, how does the log2 fold change read?
Answer: 0.016 (inactive)

Question: With AKAP8L (UniProt Q9ULX6) as the target, how does the log2 fold change read?
Answer: -0.024 (inactive)

Question: ABHD13 (UniProt Q7L211) was tested. Which log2 fold change did it give?
Answer: 0.121 (inactive)

Question: How did the log2 fold change turn out when ANXA11 (UniProt P50995) was run?
Answer: 0.005 (inactive)

Question: With ADD1 isoform 3 (UniProt P35611) as the target, how does the log2 fold change read?
Answer: -0.016 (inactive)

Question: Which log2 fold change does the source give for AK2 (UniProt P54819) here?
Answer: 0.024 (inactive)

Question: Which log2 fold change does the source give for AKAP8 (UniProt O43823) here?
Answer: -0.075 (inactive)

Question: For ARFGAP1 (UniProt Q8N6T3), which log2 fold change is on record?
Answer: -0.004 (inactive)

Question: Which log2 fold change does the source give for ANAPC7 (UniProt Q9UJX3) here?
Answer: -0.054 (inactive)

Question: For ALDH6A1 (UniProt Q02252), which log2 fold change is on record?
Answer: -0.027 (inactive)

Question: With ANKRD27 (UniProt Q96NW4) as the target, how does the log2 fold change read?
Answer: -0.177 (inactive)

Question: For ALG13 (UniProt Q9NP73), which log2 fold change is on record?
Answer: -0.067 (inactive)

Question: For ASB6 (UniProt Q9NWX5), which log2 fold change is on record?
Answer: -0.002 (inactive)

Question: For ACAT1 (UniProt P24752), which log2 fold change is on record?
Answer: -0.006 (inactive)

Question: With ANKRD54 (UniProt Q6NXT1) as the target, how does the log2 fold change read?
Answer: -0.024 (inactive)

Question: With AKT2 (UniProt P31751) as the target, how does the log2 fold change read?
Answer: 0.001 (inactive)

Question: AP5B1 (UniProt Q2VPB7) was tested. Which log2 fold change did it give?
Answer: -0.027 (inactive)

Question: For ANXA1 (UniProt P04083), which log2 fold change is on record?
Answer: 0.034 (inactive)

Question: For ARHGAP21 (UniProt Q5T5U3), which log2 fold change is on record?
Answer: -0.06 (inactive)

Question: For ACYP1 (UniProt P07311), which log2 fold change is on record?
Answer: 0.024 (inactive)

Question: With AKAP11 (UniProt Q9UKA4) as the target, how does the log2 fold change read?
Answer: 0.012 (inactive)

Question: Which log2 fold change does the source give for ALDH2 (UniProt P05091) here?
Answer: 0.121 (inactive)

Question: ARHGAP6 (UniProt O43182) was tested. Which log2 fold change did it give?
Answer: -0.019 (inactive)

Question: ACSL1 (UniProt P33121) was tested. Which log2 fold change did it give?
Answer: 0.007 (inactive)

Question: How did the log2 fold change turn out when ARMC6 (UniProt Q6NXE6) was run?
Answer: -0.057 (inactive)

Question: How did the log2 fold change turn out when AFF1 isoform 2 (UniProt P51825) was run?
Answer: -0.01 (inactive)

Question: For ANKRD30A (UniProt Q9BXX3), which log2 fold change is on record?
Answer: 0.179 (inactive)

Question: Which log2 fold change does the source give for AMDHD2 isoform 3 (UniProt Q9Y303) here?
Answer: 0.035 (inactive)

Question: ANXA5 (UniProt P08758) was tested. Which log2 fold change did it give?
Answer: 0.111 (inactive)

Question: Which log2 fold change does the source give for ACTG1 (UniProt I3L4N8) here?
Answer: 0.032 (inactive)

Question: Which log2 fold change does the source give for ARL15 (UniProt Q9NXU5) here?
Answer: 0.024 (inactive)

These targets were tested with Cn1cncc1[C@@](N)(c1ccc(Cl)cc1)c1ccc2c(c1)c(-c1cccc(Cl)c1)cc(=O)n2C [tipifarnib] in the same assay as above.
Summary of the method: as §1

Question: How did the log2 fold change turn out when ARHGAP25 isoform 4 (UniProt P42331) was run?
Answer: -0.016 (inactive)

Question: How did the log2 fold change turn out when ARAF (UniProt P10398) was run?
Answer: -0.023 (inactive)

Question: ANP32A (UniProt P39687) was tested. Which log2 fold change did it give?
Answer: 0.002 (inactive)

Question: For ALDH5A1 isoform 2 (UniProt P51649), which log2 fold change is on record?
Answer: -0.063 (inactive)

Question: For ANP32E (UniProt Q9BTT0), which log2 fold change is on record?
Answer: -0.02 (inactive)

Question: Which log2 fold change does the source give for AKAP8L (UniProt Q9ULX6) here?
Answer: -0.011 (inactive)

Question: How did the log2 fold change turn out when ABHD13 (UniProt Q7L211) was run?
Answer: -0.233 (inactive)

Question: How did the log2 fold change turn out when ANXA11 (UniProt P50995) was run?
Answer: -0.011 (inactive)

Question: How did the log2 fold change turn out when ADD1 isoform 3 (UniProt P35611) was run?
Answer: 0.019 (inactive)

Question: For AK2 (UniProt P54819), which log2 fold change is on record?
Answer: 0.007 (inactive)

Question: AKAP8 (UniProt O43823) was tested. Which log2 fold change did it give?
Answer: 0.025 (inactive)

Question: With ARFGAP1 (UniProt Q8N6T3) as the target, how does the log2 fold change read?
Answer: -0.475 (active)

Question: For ANAPC7 (UniProt Q9UJX3), which log2 fold change is on record?
Answer: -0.019 (inactive)

Question: How did the log2 fold change turn out when ALDH6A1 (UniProt Q02252) was run?
Answer: -0.026 (inactive)

Question: For ANKRD27 (UniProt Q96NW4), which log2 fold change is on record?
Answer: -0.067 (inactive)

Question: With ALG13 (UniProt Q9NP73) as the target, how does the log2 fold change read?
Answer: -0.036 (inactive)

Question: For ASB6 (UniProt Q9NWX5), which log2 fold change is on record?
Answer: 0.041 (inactive)

Question: With ACAT1 (UniProt P24752) as the target, how does the log2 fold change read?
Answer: 0.044 (inactive)

Question: Which log2 fold change does the source give for ANKRD54 (UniProt Q6NXT1) here?
Answer: 0.019 (inactive)

Question: For AKT2 (UniProt P31751), which log2 fold change is on record?
Answer: 0.017 (inactive)

Question: How did the log2 fold change turn out when AP5B1 (UniProt Q2VPB7) was run?
Answer: -0.087 (inactive)

Question: For ANXA1 (UniProt P04083), which log2 fold change is on record?
Answer: 0.026 (inactive)

Question: For ARHGAP21 (UniProt Q5T5U3), which log2 fold change is on record?
Answer: 0.019 (inactive)

Question: ACYP1 (UniProt P07311) was tested. Which log2 fold change did it give?
Answer: 0.019 (inactive)

Question: How did the log2 fold change turn out when AKAP11 (UniProt Q9UKA4) was run?
Answer: 0.022 (inactive)

Question: ALDH2 (UniProt P05091) was tested. Which log2 fold change did it give?
Answer: 0.039 (inactive)

Question: How did the log2 fold change turn out when ARHGAP6 (UniProt O43182) was run?
Answer: 0.02 (inactive)

Question: For ACSL1 (UniProt P33121), which log2 fold change is on record?
Answer: -0.013 (inactive)

Question: How did the log2 fold change turn out when ARMC6 (UniProt Q6NXE6) was run?
Answer: 0 (inactive)

Question: How did the log2 fold change turn out when AFF1 isoform 2 (UniProt P51825) was run?
Answer: 0.028 (inactive)

Question: ANKRD30A (UniProt Q9BXX3) was tested. Which log2 fold change did it give?
Answer: 0.15 (inactive)

Question: How did the log2 fold change turn out when AMDHD2 isoform 3 (UniProt Q9Y303) was run?
Answer: 0.01 (inactive)

Question: For ANXA5 (UniProt P08758), which log2 fold change is on record?
Answer: 0.019 (inactive)

Question: For ACTG1 (UniProt I3L4N8), which log2 fold change is on record?
Answer: 0.11 (inactive)

Question: How did the log2 fold change turn out when ARL15 (UniProt Q9NXU5) was run?
Answer: 0.031 (inactive)
